Holding throughout (parameters): scale not given: direction of the effect not stated beside the values
Experiment [1] addresses Protein translocase subunit SecA (Escherichia coli (strain K12)) (UniProt P10408). The experiment in a line: Assay to Identify E. coli SecA ATPase Inhibitors. Type of experiment: functional. The note with it: 30 µM.
The target of experiment [2] is T1, Ubiquitin-activating enzyme e1, putative (Leishmania donovani (strain BPK282A1)) (UniProt E9BSI1).
T1 sequence (whole entry): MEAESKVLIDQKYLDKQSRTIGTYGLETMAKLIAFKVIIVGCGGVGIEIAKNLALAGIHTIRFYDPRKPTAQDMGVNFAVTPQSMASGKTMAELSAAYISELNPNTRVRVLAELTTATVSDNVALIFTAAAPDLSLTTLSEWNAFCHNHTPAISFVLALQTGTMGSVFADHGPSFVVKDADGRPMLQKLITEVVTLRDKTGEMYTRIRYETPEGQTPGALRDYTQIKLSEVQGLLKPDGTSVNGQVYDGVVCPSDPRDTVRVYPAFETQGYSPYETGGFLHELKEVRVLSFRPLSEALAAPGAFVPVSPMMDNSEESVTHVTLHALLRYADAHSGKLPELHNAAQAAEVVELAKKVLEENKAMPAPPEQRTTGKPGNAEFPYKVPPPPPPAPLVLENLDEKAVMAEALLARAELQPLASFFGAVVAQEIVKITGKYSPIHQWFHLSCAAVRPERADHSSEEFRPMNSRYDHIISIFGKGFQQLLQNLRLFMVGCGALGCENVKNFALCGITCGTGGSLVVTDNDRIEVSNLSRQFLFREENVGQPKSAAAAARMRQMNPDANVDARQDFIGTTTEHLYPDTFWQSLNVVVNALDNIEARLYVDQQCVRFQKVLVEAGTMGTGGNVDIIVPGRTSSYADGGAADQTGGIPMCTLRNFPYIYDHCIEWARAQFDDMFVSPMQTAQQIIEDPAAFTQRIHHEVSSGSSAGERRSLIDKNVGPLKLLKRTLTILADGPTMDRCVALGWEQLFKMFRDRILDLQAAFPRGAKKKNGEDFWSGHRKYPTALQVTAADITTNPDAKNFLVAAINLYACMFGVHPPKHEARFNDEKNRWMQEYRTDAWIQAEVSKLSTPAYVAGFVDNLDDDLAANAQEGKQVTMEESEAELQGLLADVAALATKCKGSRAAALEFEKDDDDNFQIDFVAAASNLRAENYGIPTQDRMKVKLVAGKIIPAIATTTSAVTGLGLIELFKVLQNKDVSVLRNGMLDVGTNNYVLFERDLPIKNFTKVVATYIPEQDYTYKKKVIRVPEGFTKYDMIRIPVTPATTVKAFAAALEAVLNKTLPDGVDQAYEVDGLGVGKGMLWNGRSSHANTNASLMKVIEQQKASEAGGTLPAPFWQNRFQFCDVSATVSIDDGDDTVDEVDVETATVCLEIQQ
In words: Leishmania donovani Ubiquitin Activating Enzyme (LdE1). Type of experiment: functional. The note with it: 30 µM.

Experiment [3] has as its target AMP-activated protein kinase, AMPK (Homo sapiens) (UniProt P54646+O43741+P54619+Q9UGJ0+Q9Y478+Q13131+Q9UGI9). In words: AMP-dependent Kinase enzyme assay. An in vitro enzyme assay that detects ADP turnover that is directly proportional to AMPK activity. This uses naive AMPK that is activated during the assay with MK-8722. The format is functional. As to conditions: 30 µM.

The target of experiment [4] is Sialic acid-binding Ig-like lectin 9 (Homo sapiens) (UniProt Q9Y336). The experiment in a line: Hs-Siglec9 ALPHAscreen SOP 20170721. The note with it: 10 µM.
The test system of experiment [5] is Trypanosoma cruzi. In words: Trypanosoma cruzi phosphomannomutase and mannose-1-phosphate guanylyltransferase assay. The format is functional. As to conditions: 10 µM.
Experiment [6] concerns the target T2, Arginase-2, mitochondrial (Homo sapiens) (UniProt P78540).
T2 sequence (whole entry): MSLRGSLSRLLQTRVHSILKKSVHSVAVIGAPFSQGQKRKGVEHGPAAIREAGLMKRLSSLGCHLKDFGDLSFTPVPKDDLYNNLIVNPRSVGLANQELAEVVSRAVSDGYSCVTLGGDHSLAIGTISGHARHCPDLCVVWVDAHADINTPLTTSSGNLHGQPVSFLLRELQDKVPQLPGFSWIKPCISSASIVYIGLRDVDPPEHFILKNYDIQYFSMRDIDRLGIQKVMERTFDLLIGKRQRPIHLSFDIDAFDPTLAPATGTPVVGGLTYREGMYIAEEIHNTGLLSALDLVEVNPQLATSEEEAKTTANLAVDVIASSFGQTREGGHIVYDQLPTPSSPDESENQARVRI
In words: in vitro enzyme assay to detect the production of urea directly proportional to the activity of Arginase II. Note: in the data most compounds retested in dose-response had high values. As to conditions: 33.3 µM. Type of experiment: functional.

Experiment [7] concerns the target T3, Proteasome subunit beta (Trypanosoma cruzi) (UniProt O96673).
T3 sequence (whole entry): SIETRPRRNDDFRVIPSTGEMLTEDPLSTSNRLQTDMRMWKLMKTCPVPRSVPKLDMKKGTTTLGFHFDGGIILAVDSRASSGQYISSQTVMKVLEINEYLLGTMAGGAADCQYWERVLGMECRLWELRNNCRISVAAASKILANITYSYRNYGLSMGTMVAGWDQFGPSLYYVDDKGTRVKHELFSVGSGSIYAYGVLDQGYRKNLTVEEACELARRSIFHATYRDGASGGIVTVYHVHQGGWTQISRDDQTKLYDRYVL
In words: Trypanosoma cruzi proteasome chymotrypsin-like activity (TcProtChymo) assay. Note: in the data most compounds retested in dose-response had high values. Type of experiment: functional. The note with it: 9.37 µM.

The species entered for experiment [8] is Homo sapiens. The experiment in a line: To identify inhibition of the IFN signalling (Jak-Stat) pathway via expression of an eGFP reporter gene under the control of an IFN-stimulated response element (ISRE) containing MxA promoter. Type of experiment: functional. The note with it: 30 µM. (In a reporter assay the amount or activity of a reporter protein is the signal.)

The target in experiment [9] is T4, Tyrosyl-tRNA synthetase, putative (Trypanosoma cruzi (strain CL Brener)) (UniProt Q4DSP6).
T4 sequence (whole entry): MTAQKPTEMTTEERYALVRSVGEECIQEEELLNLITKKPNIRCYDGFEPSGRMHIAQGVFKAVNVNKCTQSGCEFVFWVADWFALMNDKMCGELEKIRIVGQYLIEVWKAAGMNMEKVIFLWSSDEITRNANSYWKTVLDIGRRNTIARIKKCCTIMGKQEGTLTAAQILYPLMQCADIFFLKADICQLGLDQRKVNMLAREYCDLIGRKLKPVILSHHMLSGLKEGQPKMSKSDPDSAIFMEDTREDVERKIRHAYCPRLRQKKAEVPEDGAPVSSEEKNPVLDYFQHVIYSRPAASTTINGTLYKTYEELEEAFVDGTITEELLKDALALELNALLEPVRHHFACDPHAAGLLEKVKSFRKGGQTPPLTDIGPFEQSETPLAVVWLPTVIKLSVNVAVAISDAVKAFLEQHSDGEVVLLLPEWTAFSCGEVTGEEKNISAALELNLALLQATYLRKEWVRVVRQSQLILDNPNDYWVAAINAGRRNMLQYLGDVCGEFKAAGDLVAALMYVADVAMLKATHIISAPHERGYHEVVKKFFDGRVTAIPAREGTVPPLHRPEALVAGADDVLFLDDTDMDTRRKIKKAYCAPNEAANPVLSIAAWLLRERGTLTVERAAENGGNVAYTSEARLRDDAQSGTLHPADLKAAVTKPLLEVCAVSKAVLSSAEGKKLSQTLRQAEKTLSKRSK
In words: Trypanosoma cruzi tyrosyl tRNA synthetase (TcYRS) _High Tyrosine SOP. Note: in the data most compounds retested in dose-response had high values. Type of experiment: functional. The note with it: 30 µM.

Experiment [10] addresses T4, Tyrosyl-tRNA synthetase, putative (Trypanosoma cruzi (strain CL Brener)). The experiment in a line: Trypanosoma cruzi tyrosyl tRNA synthetase (TcYRS) SOP. As to conditions: 30 µM. Type of experiment: functional.
The target of experiment [11] is Chromo domain-containing protein 1 (Saccharomyces cerevisiae (strain ATCC 204508 / S288c) (Baker's yeast)) (UniProt P32657). The experiment in a line: ScCHD-1 Enzyme Inhibition Assay. Note: in the data most compounds retested in dose-response had high values. The note with it: 30 µM. The format is functional.

The structures appear in SMILES notation. For some assays here: Results with a measured potency or affinity are listed apart.

Sequence of Sialic acid-binding Ig-like lectin 9 (Homo sapiens) (Q9Y336 whole entry): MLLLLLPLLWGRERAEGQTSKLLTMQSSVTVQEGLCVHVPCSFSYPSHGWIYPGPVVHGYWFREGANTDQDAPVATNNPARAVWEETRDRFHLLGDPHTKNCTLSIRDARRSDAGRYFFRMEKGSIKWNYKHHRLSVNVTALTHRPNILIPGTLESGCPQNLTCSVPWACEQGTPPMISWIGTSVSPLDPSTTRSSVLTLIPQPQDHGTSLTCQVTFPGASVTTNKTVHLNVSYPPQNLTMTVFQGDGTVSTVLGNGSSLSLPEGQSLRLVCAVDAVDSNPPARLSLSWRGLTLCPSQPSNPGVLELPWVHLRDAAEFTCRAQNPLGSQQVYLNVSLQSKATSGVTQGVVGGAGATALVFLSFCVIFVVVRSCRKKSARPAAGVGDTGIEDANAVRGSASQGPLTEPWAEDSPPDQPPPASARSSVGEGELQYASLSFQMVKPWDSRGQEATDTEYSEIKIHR
Sequence of Chromo domain-containing protein 1 (Saccharomyces cerevisiae (strain ATCC 204508 / S288c) (Baker's yeast)) (P32657 whole entry, the tested form may be a part): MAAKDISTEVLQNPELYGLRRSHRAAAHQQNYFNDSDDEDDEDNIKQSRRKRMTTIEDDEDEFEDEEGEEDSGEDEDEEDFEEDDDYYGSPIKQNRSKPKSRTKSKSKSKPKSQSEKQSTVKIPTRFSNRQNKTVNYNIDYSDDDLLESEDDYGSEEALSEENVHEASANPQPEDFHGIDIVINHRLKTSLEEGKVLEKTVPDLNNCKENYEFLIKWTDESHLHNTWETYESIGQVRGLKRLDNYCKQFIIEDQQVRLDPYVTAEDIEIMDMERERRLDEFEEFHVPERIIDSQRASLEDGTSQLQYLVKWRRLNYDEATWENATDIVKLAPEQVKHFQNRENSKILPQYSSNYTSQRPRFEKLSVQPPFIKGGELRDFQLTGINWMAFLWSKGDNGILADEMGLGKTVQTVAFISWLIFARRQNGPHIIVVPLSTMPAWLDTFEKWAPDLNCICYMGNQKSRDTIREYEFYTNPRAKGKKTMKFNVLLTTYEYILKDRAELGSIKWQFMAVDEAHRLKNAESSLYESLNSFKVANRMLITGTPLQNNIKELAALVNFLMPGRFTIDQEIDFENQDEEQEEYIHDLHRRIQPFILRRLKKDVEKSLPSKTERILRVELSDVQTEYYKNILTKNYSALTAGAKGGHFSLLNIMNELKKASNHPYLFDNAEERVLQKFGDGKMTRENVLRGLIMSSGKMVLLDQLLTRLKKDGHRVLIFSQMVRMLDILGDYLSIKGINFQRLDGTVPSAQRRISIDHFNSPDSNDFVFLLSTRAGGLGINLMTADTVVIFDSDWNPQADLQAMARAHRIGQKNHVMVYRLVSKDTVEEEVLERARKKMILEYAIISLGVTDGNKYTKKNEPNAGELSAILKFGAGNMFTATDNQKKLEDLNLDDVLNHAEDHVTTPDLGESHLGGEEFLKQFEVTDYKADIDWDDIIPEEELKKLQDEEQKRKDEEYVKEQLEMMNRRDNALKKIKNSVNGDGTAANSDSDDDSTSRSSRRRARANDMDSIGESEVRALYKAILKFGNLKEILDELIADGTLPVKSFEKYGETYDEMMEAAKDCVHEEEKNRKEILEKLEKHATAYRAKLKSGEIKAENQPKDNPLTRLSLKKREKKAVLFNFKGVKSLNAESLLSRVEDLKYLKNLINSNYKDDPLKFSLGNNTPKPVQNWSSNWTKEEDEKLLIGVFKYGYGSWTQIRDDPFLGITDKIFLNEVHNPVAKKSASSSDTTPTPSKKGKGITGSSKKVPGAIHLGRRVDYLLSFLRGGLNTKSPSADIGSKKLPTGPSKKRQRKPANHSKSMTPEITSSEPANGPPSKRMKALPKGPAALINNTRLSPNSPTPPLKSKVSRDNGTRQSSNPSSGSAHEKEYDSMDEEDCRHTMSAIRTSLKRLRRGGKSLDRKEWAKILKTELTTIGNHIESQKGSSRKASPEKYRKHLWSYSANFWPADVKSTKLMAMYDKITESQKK
Sequence of Protein translocase subunit SecA (Escherichia coli (strain K12)) (P10408 whole entry): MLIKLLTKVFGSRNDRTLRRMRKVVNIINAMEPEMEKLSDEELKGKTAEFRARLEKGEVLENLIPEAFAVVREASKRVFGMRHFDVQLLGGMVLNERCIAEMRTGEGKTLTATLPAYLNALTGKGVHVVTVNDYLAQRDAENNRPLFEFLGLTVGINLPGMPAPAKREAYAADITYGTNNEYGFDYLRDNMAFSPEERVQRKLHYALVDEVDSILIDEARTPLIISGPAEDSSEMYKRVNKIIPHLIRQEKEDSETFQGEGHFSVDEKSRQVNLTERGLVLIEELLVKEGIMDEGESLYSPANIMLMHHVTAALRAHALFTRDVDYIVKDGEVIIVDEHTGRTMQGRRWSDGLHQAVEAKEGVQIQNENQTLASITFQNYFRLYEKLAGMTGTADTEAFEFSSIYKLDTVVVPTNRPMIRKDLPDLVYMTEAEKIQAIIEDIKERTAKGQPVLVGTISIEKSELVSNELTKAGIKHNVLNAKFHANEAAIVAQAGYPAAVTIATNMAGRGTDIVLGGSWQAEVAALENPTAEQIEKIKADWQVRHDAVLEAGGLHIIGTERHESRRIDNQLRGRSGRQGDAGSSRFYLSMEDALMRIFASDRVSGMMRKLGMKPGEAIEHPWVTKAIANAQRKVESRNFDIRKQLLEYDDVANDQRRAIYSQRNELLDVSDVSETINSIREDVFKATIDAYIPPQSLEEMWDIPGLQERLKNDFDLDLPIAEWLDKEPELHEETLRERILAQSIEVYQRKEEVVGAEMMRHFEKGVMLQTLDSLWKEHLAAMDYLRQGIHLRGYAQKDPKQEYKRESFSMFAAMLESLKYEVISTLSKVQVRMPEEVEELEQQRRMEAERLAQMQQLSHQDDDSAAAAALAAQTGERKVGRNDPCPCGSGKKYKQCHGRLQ

Consider `CN(C(=O)Cn1nc(-c2cccs2)ccc1=O)C1CCS(=O)(=O)C1` (configuration not stated), for which the Percent Effect in experiment [1] is -7.27%; in experiment [2], 0%; in [3], -37.7%; in [4] it was -0.941%; in [5], -7.3%; in experiment [6] it was 1.18%. The Percent Effect in experiment [7] is 14.9%; in experiment [8], 19.4%; in [9] it was -5.32%; in experiment [10], -10.4%; in experiment [11], -7.9%.
Turning to `CCOCCn1c(=O)[nH]c2cc(C(=O)N(C)Cc3nc(C)cs3)ccc21`, the Percent Effect in experiment [1] is -0.0499%; in experiment [2], 8.11%; in experiment [3], -5.57%; in [4] it was 8.59%; in [5], -2.9%; in experiment [6], 0.476%. The Percent Effect in experiment [7] was 21%; in experiment [8], 1.41%; in experiment [9], 5.82%; in experiment [10], 17.1%; in [11], -3.61%.
On to `CNC(=O)NC(=O)CN1CCC(c2cccc(F)c2)C1` (configuration not stated), for which the Percent Effect in [1] is -1.99%; in experiment [2] it was 0%; in experiment [3] it was 5.35%; in experiment [4], -0.914%; in experiment [5] it was -2.82%; in experiment [6], 2.3%. Further, the Percent Effect in experiment [7] is -2.51%; in experiment [8], 11.3%; in experiment [9], 2.45%; in experiment [10], 4.88%; in experiment [11] it was 4.66%.
Take `c1cc(CNCc2ccnc(N3CCOCC3)c2)c2c(c1)OCCO2`: the Percent Effect in experiment [1] is -3.35%; in [2], 5.41%; in [3], -12.3%; in experiment [4] it was 26.3%; in experiment [5], 8.31%; in experiment [6], 15.1%. The Percent Effect is 6.27% in experiment [7]; 15.7% in experiment [8]; 1.07% in experiment [9]; 16.1% in [10]; -5.85% in experiment [11].
As to `COc1ccccc1OCCN1CCCC(c2noc(C3CC3)n2)C1` (configuration not stated), the Percent Effect was -3.76% in [1]; 0% in experiment [2]; -2.32% in experiment [3]; -0.399% in experiment [4]; -2.24% in experiment [5]; 3.12% in [6]. Further, the Percent Effect in [7] was 5.41%; in experiment [8] it was -3.11%; in [9], 2.73%; in experiment [10], 6.17%; in [11], -4.48%.
For `Cc1nc(C)n(C2CCCN(C(=O)c3cnc[nH]3)C2)n1` (configuration not stated), the Percent Effect in experiment [1] was -4.48%; in experiment [2], -2.7%; in experiment [3] it was -9.26%; in experiment [4] it was 8.79%; in [5] it was -4.43%; in experiment [6], 2%. In addition, the Percent Effect in experiment [7] is -2.7%; in experiment [8], 0.378%; in experiment [9], -5.42%; in experiment [10], 1.24%; in experiment [11], 6.8%.
As for `CN(Cc1cccc(Cl)c1)S(=O)(=O)N1CCOCC1`, the Percent Effect in experiment [1] was -3.38%; in experiment [2], 10.5%; in [3], 6.62%; in [4], -2.67%; in experiment [5], 4.58%; in experiment [6], -5.92%. For the same molecule, the Percent Effect in experiment [7] is 23.9%; in experiment [8] it was -6.09%; in experiment [9], 1.06%; in experiment [10], 15.6%; in experiment [11], -2.59%.

The values are drawn from ChEMBL document CHEMBL3988442, “University of Dundee, Small-Polar-MMV Screening Library” (2021).
